The record followed here is PubChem BioAssay (NCATS).

Several values for one entry are separate records, joined by “and”; a condition that tells them apart may be missing. Equal values may be shown once. Records with an inconclusive call do not appear. Some compounds were tested as several samples or in several runs, with calls that do not always agree. Activity calls are given as the source filed them. Unless noted, calls come from the whole dose curve; as a rule, active = well fitted curve in either direction with a large enough effect (not every such curve was filed as active); inconclusive = small, poorly fitted or top-dose-only effect, or another doubt; inactive = flat fitted curve, though single readings scatter.

Test [1] in a line: AP1 Signaling Pathway (AID 357).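 Note: ME-180 reporter cells stimulated with EGF at its EC50 level; % is set by controls: 0 for no effect and ±100 for the full control effect.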 Put shortly: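 First, ME-180 AP-1-bla cells were cultured overnight at 37 °C in low-serum Opti-MEM. Next, titrated compounds with EC50 EGF were incubated 5 hours. Finally, CCF4 was added for 2.5 hours and the 460/530 nm ratio recorded.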
The target of test [2] is Cytochrome P450 1A2 (Homo sapiens) (UniProt P05177). Description: p450-cyp1a2 (AID 410; calls by dose curve; note: potency is the fitted concentration of half-maximal effect;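 for activity change, negative = inhibition: -100% = full effect of reference inhibitor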). Put shortly:
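Inhibition was calculated relative to 57 uM furafylline (full inhibition). The reaction used human CYP1A2 at 20nM with Luciferin-ME at its Km, 100uM, driven by an NADPH-regenerating system for 60 min at room temperature.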

Test [3] in a line: NFAT Signaling Pathway (AID 444).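 Note: carbachol stimulus at about its EC50 of 1 µM final; % is set by controls: 0 for no effect and ±100 for the full control effect.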 The conditions noted are these: Jurkat NFAT-bla M1, carbachol, beta-lactamase ratio, 5 h; at 38 µM (top of the series) unless noted. Put shortly: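 Jurkat cells carrying an NFAT-driven β-lactamase reporter and co-transfected muscarinic M1 receptor were treated with compound plus carbachol (1 uM final, an EC50 level) for 5 h at 37 °C. CCF4 loading followed for 1 h at RT; 460/530 nm ratio gave %activity.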

Test [4] has as its target Glucocorticoid receptor (Homo sapiens) (UniProt P04150). Briefly: GR-GFP Redistribution (AID 450;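 active = compounds whose dose series gives a full or clear partial fitted curve of increased nuclear translocation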; note: potency is the fitted concentration of half-maximal effect). To be noted: U2OS GR-GFP nuclear translocation, laser cytometry, 2 h.
For test [5], the target named is Mitogen-activated protein kinase 10 (Mus musculus) (UniProt Q61831). Description: JNK3 AlphaScreen Assay (AID 530).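 Note: kinase came from lysate of stimulated human HepG2 cells; signal reports phosphorylation of biotinylated GST-cJun 1-79 at Ser73 with 10 µM ATP; % is set by controls: 0 for no effect and ±100 for the full control effect.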 Put shortly: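 JNK3 came from HepG2 lysates pre-activated with IL-1beta and TNF-alpha and phosphorylated biotinylated GST-cJun (1-79) at 10 uM ATP, pH 7.6, room temperature. Compounds were titrated. AlphaScreen signal used anti-phospho-cJun (Ser73) antibody.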

For test [6], the target named is Lysosomal acid glucosylceramidase (Homo sapiens) (UniProt P04062). Description: Glucocerebrosidase-p2 (AID 348; in the data active = potency below about 10 µM; note: potency is the fitted concentration of half-maximal effect). The conditions noted are these: purified GBA, blue fluorogenic substrate, 40 min. An outline of the steps: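 Compounds titrated from 0.6 nM upwards against 0.2 nM enzyme in pH 5.9 citric acid/KH2PO4, taurocholate, tween-20; blue fluorogenic substrate 80 uM, 40 min room temperature, stopped and read Ex 365/Em 440 for AC50.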

Test [7] concerns the target Glucocorticoid receptor (Homo sapiens) (UniProt P04150). Description: GR-EFC Redistribution (AID 451; calls by dose curve; note: potency is the fitted concentration of half-maximal effect). To be noted: CHO-K1 GR-EFC translocation, beta-gal luminescence, 2 h. Put shortly: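 CHO-K1 cells stably expressing nuclear-localized β-gal enzyme acceptor and GR fused C-terminally to the enzyme donor fragment; ligand-driven nuclear translocation restores β-gal by complementation. Compounds titrated up to 46 uM final, 2 h at 37 °C; luminescence read.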

The nature of test [8]: Stat Signaling Pathway (AID 446).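 Note: ME-180 cervical cancer cells given 40 pM IL-6 alongside compound; SIE-controlled beta-lactamase reporter measured as 460/530 nm FRET emission ratio; % is set by controls: 0 for no effect and ±100 for the full control effect.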 To be noted: ME-180 SIE beta-lactamase reporter, IL-6 stimulated, 5 h; at 38 µM (top of the series) unless noted. Put shortly: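 Reporter line: ME-180 cervical carcinoma, SIE-beta-lactamase. Treatment: compound with 40 pM IL-6, 5 hrs, 37 C, in low-serum OPTI-MEM with 10 mM HEPES pH 7.3. Detection: 460/530 nm fluorescence.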

Sequence of Cytochrome P450 1A2 (Homo sapiens) (P05177 whole entry, looked up): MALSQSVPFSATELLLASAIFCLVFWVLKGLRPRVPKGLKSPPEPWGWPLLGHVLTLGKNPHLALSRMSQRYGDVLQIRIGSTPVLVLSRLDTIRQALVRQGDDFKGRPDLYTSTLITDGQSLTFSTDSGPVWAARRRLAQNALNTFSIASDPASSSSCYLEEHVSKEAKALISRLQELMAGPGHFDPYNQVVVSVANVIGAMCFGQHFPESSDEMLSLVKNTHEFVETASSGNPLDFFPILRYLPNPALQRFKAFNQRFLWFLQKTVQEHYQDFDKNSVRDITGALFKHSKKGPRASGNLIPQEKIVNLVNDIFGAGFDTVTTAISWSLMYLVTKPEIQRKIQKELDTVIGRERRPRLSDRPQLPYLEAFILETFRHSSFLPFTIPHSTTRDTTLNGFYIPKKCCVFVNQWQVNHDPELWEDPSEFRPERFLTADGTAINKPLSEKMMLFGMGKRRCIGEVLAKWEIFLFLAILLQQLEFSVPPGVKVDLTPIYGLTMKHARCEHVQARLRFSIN
Sequence of Glucocorticoid receptor (Homo sapiens) (P04150 whole entry, looked up, the tested form may be a part): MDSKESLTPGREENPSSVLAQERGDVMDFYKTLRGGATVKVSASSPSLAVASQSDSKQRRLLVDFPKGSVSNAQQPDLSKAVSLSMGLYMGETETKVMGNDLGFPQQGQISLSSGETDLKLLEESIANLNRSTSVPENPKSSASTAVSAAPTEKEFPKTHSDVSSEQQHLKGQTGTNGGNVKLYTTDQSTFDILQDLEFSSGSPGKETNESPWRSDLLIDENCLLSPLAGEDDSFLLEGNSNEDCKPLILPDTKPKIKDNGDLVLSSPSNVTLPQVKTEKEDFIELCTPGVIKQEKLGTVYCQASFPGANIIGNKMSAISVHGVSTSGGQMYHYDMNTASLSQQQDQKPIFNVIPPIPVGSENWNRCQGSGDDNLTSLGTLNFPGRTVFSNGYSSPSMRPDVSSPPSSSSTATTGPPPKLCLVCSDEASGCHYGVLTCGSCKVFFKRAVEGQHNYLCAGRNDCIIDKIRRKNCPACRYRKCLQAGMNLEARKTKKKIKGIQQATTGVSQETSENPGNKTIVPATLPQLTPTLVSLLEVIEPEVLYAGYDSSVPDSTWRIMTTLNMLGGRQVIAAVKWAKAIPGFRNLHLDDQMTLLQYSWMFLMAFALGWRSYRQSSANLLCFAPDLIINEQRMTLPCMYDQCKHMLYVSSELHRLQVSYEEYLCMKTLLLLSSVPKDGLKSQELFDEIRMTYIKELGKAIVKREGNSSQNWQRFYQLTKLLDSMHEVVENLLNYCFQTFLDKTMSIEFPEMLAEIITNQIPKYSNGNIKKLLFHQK
Sequence of Lysosomal acid glucosylceramidase (Homo sapiens) (P04062 whole entry, looked up): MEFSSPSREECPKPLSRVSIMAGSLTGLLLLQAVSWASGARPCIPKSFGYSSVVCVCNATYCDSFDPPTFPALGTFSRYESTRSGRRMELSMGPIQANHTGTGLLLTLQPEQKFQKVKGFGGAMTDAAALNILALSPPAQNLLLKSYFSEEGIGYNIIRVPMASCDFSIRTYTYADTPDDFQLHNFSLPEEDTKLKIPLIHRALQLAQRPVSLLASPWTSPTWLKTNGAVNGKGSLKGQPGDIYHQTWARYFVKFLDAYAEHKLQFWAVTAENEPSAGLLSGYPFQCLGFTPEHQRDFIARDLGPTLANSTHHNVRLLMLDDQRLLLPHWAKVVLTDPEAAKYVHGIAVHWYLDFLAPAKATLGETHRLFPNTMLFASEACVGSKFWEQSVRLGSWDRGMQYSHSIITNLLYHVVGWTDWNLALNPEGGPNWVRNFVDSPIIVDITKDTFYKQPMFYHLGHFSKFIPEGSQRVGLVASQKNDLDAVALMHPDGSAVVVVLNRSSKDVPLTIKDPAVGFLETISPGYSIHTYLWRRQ

On to `O=[N+]([O-])c1ccc2nc(N3CCNCC3)ccc2c1`, for which the call in test [1] and in test [5] was inactive. Also, the Potency in test [2] was 2 µM (active); in test [4] it was > 46 µM (inactive). Moreover, the activity change, negative = inhibition in test [3] was 4.11% (inactive).

Consider `c1cc2c(c(NC3=NCCN3)c1)CCCC2`, for which the Potency in test [6] was > 11.4 µM (inactive); in test [4], > 46 µM (inactive). Besides, the activity change, negative = inhibition in test [1] is 7.07% [at 7.69 µM] (inactive); in test [2] it was -17.1% [at 11.4 µM] (inactive); in test [3], -5.58% [at 7.69 µM] (inactive); in test [5] it was 3.19% [at 11.4 µM] (inactive).

In the case of `NCCc1ccc(S(=O)(=O)F)cc1`, the compound was called inactive in test [1] and in test [5]. The figures for the Potency in test [2], in test [4] and in test [7] were 15.8 µM (active), > 46 µM (inactive) and > 46 µM (inactive), respectively. In test [3], the activity change, negative = inhibition was 2.53% (inactive).

Turning to `CN1CCc2cc(O)cc3c2[C@H]1Cc1ccc(O)c(O)c1-3`, the call in test [1] was inactive. The Potency in test [2] is 12.6 µM (active); in test [4] it was > 46 µM (inactive). Further, the activity change, negative = inhibition in test [3] was -24.8% (inactive). The activity, negative = inhibition in test [8] is -18.2% (inactive).

As to `CP(=O)(O)C1=CCNCC1`, the call in test [1] and in test [5] was inactive. Further, the Potency result in test [2] was “inactive”. Besides, the activity change, negative = inhibition in test [3] is -1.42% (inactive). In addition, the Potency in test [4] is > 46 µM (inactive).

Turning to `c1ccc2cc(CC3=NCCN3)ccc2c1`, the result in test [1] and in test [5] was inactive. The Potency result in test [2] is “inactive”. The activity change, negative = inhibition in test [3] is -0.608% (inactive). Moreover, the activity, negative = inhibition in test [8] was -3.81% (inactive).

As for `NCCCP(=O)(O)O`, the outcome in test [1] and in test [5] was inactive. The Potency result in test [2] was “inactive”. Besides, the activity change, negative = inhibition in test [3] is -4.18% (inactive). Besides, in test [8], the activity, negative = inhibition is 26.4% (inactive). The Potency in test [4] and in test [7] was > 46 µM (inactive) each time.

As for `O=[N+]([O-])c1cc(O)c(O)c([N+](=O)[O-])c1`, the compound was classed as inactive in test [1] and in test [5]. Further, in test [2], the Potency entry was “inactive”. Moreover, the activity change, negative = inhibition in test [3] was 3.02% (inactive). In test [4], the Potency was > 46 µM (inactive).

Consider `COc1ccc2[nH]cc(CCN)c2c1`, for which the call in test [1] and in test [5] was inactive. For the same compound, the Potency in test [2] was 1.58 µM (active); in test [4], > 46 µM (inactive). The activity change, negative = inhibition in test [3] is -0.77% (inactive). In addition, in test [8], the activity, negative = inhibition was -1.18% (inactive).

For the compound `c1ccc2c(N3CCNCC3)cccc2c1`, the compound was classed as inactive in test [1] and in test [5]. For the same compound, the Potency was 10 µM (active) in test [2] and > 46 µM (inactive) in test [4]. In addition, the activity change, negative = inhibition in test [3] is -26.6% (inactive).

For the compound `N#CCCN`, the call in test [1] and in test [5] was inactive. The Potency result in test [2] is “inactive”. Further, in test [3], the activity change, negative = inhibition is 7.43% (inactive). Further, the Potency in test [4] and in test [7] was > 46 µM (inactive) each time.

Turning to `OCc1cnc[nH]1`, in test [1], the outcome was inactive. Besides, the Potency entry in test [2] was “inactive”. For the same compound, the activity change, negative = inhibition in test [3] is 7.81% (inactive). The Potency in test [4] and in test [7] was > 46 µM (inactive) throughout.

As for `CCCN(CCC)[C@@H]1CCc2cccc(O)c2C1`, the call in test [1] and in test [5] was inactive. The Potency result in test [2] is “inactive and 31.6 µM (active)”; in test [4], > 46 µM (inactive). In test [3], the activity change, negative = inhibition is -1.36% (inactive). The activity, negative = inhibition in test [8] was -0.802% (inactive).
